“And” between values parts separate entries of the source, which are not always exact repeats. Equal values may be shown once. Screen size: about 5,500 compounds; about 2,000 (36%) were called active. Not shown: some 18% with an inconclusive outcome. No stated cut-off is given here; in the data, active means normalized growth mostly below about 0.91 (no sharp cut-off); inconclusive means no clear call, values can overlap the other calls; inactive means mostly above about 0.92. This is one part of the list. Where a SMILES comes first, the peptide text is derived from it. Bridges are numbered along the chain shown (N, C = ends). [ ]: non-standard residue; d: D form. The star is where a group is joined. Octanoyl(6-Me) = CCC(C)CCCCC(=O)*; Dab = NCC[CH](N)C(=O)O
Experiment: chemical genetic growth profiling, strain panel (AID 1159580);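 further: tested at 20 µM; growth read once vehicle control cultures reached saturation at 30 °C; 1 = growth at the plate median or of vehicle wells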
Settings: S. cerevisiae deletion strains, growth OD

Measured: normalized growth

CCC(C)CCCCC(=O)NC(CCN)C(=O)NC(C(=O)NC(CCN)C(=O)NC1CCNC(=O)C(C(C)O)NC(=O)C(CCN)NC(=O)C(CCN)NC(=O)C(CC(C)C)NC(=O)C(Cc2ccccc2)NC(=O)C(CCN)NC1=O)C(C)O (configuration not stated) ({Octanoyl(6-Me)}-[Dab]T[Dab][Dab][Dab]FL[Dab][Dab]T; lactam 4-C; configuration not given here)
inactive: locus YAL013W, strain DEP1, stronger effect = lower value 1 | locus YAL021C, strain ccr4, stronger effect = lower value 0.95 | locus YAL026C, strain drs2, stronger effect = lower value 0.934 | locus YAL030W, strain snc1, stronger effect = lower value 0.99 | locus YBL061C, strain skt5, stronger effect = lower value 0.99 | locus YBR009C, strain hhf1, stronger effect = lower value 0.98 | locus YBR021W, strain FUR4, stronger effect = lower value 0.996 | locus YBR023C, strain chs3, stronger effect = lower value 0.99 | locus YBR171W, strain sec66, stronger effect = lower value 1 | locus YBR229C, strain ROT2, stronger effect = lower value 1 | locus YBR231C, strain swc5, stronger effect = lower value 1 | locus YBR279W, strain paf1, stronger effect = lower value 0.99 | locus YCL011C, strain gbp2, stronger effect = lower value 0.995 | locus YCL016C, strain dcc1, stronger effect = lower value 0.975 | locus YCL029C, strain bik1, stronger effect = lower value 1.02 | locus YCL061C, strain MRC1, stronger effect = lower value 0.959 | locus YCL069W, strain vba3, stronger effect = lower value 0.999 | locus YCR088W, strain abp1, stronger effect = lower value 0.997 | locus YDL005C, strain med2, stronger effect = lower value 0.99 | locus YDL035C, strain GPR1, stronger effect = lower value 0.973 | locus YDL040C, strain nat1, stronger effect = lower value 1 | locus YDL074C, strain BRE1, stronger effect = lower value 1.01 | locus YDL101C, strain DUN1, stronger effect = lower value 1.02 | locus YDL134C, strain PPH21, stronger effect = lower value 0.997 | locus YDL185W, strain tfp1, stronger effect = lower value 1 | locus YDL192W, strain arf1, stronger effect = lower value 0.991 | locus YDR001C, strain nth1, stronger effect = lower value 1.01 | locus YDR069C, strain doa4, stronger effect = lower value 0.989 | locus YDR101C, strain arx1, stronger effect = lower value 1.01 | locus YDR137W, strain rgp1, stronger effect = lower value 1.08 | locus YDR150W, strain NUM1, stronger effect = lower value 0.995 | locus YDR159W, strain sac3, stronger effect = lower value 0.985 | locus YDR162C, strain NBP2, stronger effect = lower value 0.99 | locus YDR195W, strain ref2 0.953 | locus YDR297W, strain sur2, stronger effect = lower value 0.994 | locus YDR318W, strain mcm21, stronger effect = lower value 1.01 | locus YDR334W, strain swr1, stronger effect = lower value 1 | locus YDR335W, strain msn5, stronger effect = lower value 0.998 | locus YDR388W, stronger effect = lower value 1.01 | locus YDR392W, strain spt3, stronger effect = lower value 0.802 | locus YDR502C, strain sam2, stronger effect = lower value 0.997 | locus YEL003W, strain gim4, stronger effect = lower value 0.997 | locus YEL037C, strain rad23, stronger effect = lower value 1 | locus YEL061C, strain CIN8 (second series), stronger effect = lower value 1 | locus YEL061C, strain CIN8, stronger effect = lower value 0.998 | locus YER015W, strain faa2, stronger effect = lower value 0.992 | locus YER016W, strain bim1, stronger effect = lower value 1 | locus YER110C, stronger effect = lower value 1.02 | locus YER111C, strain swi4, stronger effect = lower value 1 | locus YER155C, strain BEM2 (second series), stronger effect = lower value 0.91 | locus YER155C, strain BEM2, stronger effect = lower value 1.02 | locus YER167W, strain BCK2, stronger effect = lower value 0.996 | locus YFR010W, strain ubp6, stronger effect = lower value 0.999 | locus YGL078C, strain dbp3, stronger effect = lower value 0.993 | locus YGL086W, strain mad1, stronger effect = lower value 0.989 | locus YGL167C, strain pmr1, stronger effect = lower value 0.978 | locus YGL173C, strain kem1, stronger effect = lower value 0.99 | locus YGL227W, strain vid30, stronger effect = lower value 1.01 | locus YGL240W, strain doc1, stronger effect = lower value 0.986 | locus YGL248W, strain PDE1, stronger effect = lower value 1.01 | locus YGL253W, strain hxk2, stronger effect = lower value 1.01 | locus YGR078C, strain PAC10, stronger effect = lower value 1.02 | locus YGR135W, strain pre9, stronger effect = lower value 0.998 | locus YGR229C, strain SMI1, stronger effect = lower value 0.976 | locus YGR252W, strain gcn5, stronger effect = lower value 0.937 | locus YHR013C, strain ard1, stronger effect = lower value 0.901 | locus YHR027C, strain rpn1, stronger effect = lower value 0.989 | locus YHR030C, strain SLT2, stronger effect = lower value 1 and 0.991 | locus YHR079C, strain IRE1 (second series), stronger effect = lower value 1.01 | locus YHR079C, strain IRE1, stronger effect = lower value 0.995 | locus YHR094C, strain hxt1, stronger effect = lower value 1.01 | locus YHR129C, strain ARP1, stronger effect = lower value 1.01 | locus YHR142W, strain chs7, stronger effect = lower value 1.01 | locus YHR200W, strain rpn10, stronger effect = lower value 0.996 | locus YIL066C, strain RNR3, stronger effect = lower value 0.984 | locus YIL073C, strain SPO22, stronger effect = lower value 1.02 | locus YIL125W, strain kgd1, stronger effect = lower value 0.994 | locus YIR030C, strain dcg1, stronger effect = lower value 1.01 | locus YJL092W, strain hpr5, stronger effect = lower value 1 | locus YJL095W, strain BCK1 (second series), stronger effect = lower value 1.01 | locus YJL095W, strain BCK1, stronger effect = lower value 1.02 and 1 | locus YJL115W, strain asf1, stronger effect = lower value 0.977 | locus YJL129C, strain trk1, stronger effect = lower value 1.09 | locus YJL134W, strain LCB3, stronger effect = lower value 1 | locus YJL154C, strain vps35, stronger effect = lower value 1.01 | locus YJL164C, strain tpk1, stronger effect = lower value 0.98 | locus YJL166W, strain qcr8, stronger effect = lower value 0.981 | locus YJL168C, strain set2, stronger effect = lower value 1.01 | locus YJL187C, strain SWE1 (second series), stronger effect = lower value 1.02 | locus YJL187C, strain SWE1, stronger effect = lower value 0.998 | locus YJR043C, strain POL32, stronger effect = lower value 1.02 | locus YJR066W, strain TOR1, stronger effect = lower value 0.97
